# Reference: PubChem BioAssay (EPA / NIEHS)
# Records with an inconclusive call do not appear. Activity calls are given as the source filed them. The calls were made as follows, unless noted: active = hit-call score of the fitted dose curve at least 0.9, where 1 is the maximum; inconclusive = response in the unintended direction; inactive = score below 0.9.
# Target: Estrogen receptor (Homo sapiens) (UniProt P03372)
# Test: CCTE_Deisenroth_AIME_384WELL_LUC_Active: CCTE's 384-well Estrogen Receptor Transactivation Assay with AIME metabolic competence (ERTA luciferase; metabolism positive), Deisenroth Lab (AID 2284030)
# Procedure, shortened: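 VM7Luc4E2 breast cells were given, for 24 hours, medium pre-incubated for 2 hours with parent chemical (0.002-200 uM, 10 concentrations) and alginate-encapsulated phenobarbital/beta-naphthoflavone-induced rat hepatic S9. Luciferase gain of signal was fitted against 17beta-estradiol; n=4 or more.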
# Estrogen receptor (Homo sapiens), sequence (P03372 whole entry, looked up): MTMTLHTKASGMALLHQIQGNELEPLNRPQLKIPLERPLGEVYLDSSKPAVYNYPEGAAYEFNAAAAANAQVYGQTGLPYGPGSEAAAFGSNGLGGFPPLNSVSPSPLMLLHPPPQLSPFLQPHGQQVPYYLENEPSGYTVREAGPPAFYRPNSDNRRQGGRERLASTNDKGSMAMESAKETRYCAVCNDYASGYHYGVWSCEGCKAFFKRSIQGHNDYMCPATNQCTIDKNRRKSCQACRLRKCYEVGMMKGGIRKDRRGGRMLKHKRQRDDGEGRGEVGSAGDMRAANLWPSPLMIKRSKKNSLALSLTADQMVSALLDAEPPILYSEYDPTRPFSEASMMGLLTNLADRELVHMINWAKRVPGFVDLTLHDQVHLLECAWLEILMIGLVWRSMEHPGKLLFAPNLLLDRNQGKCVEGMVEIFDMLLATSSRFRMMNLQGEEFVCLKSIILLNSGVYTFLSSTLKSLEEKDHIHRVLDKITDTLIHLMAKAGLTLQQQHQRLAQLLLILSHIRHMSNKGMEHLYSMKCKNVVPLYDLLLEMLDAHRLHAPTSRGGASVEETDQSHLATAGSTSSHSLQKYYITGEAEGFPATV
SMILES,outcome,AC50
COc1ccc2[nH]cc(CCNC(C)=O)c2c1,inactive,–
CCCO,inactive,–
CC(=O)Oc1c(C)c(C)c2c(c1C)CC[C@@](C)(CCC[C@H](C)CCC[C@H](C)CCCC(C)C)O2,inactive,–
CCCCOCCOCCOCCO,inactive,–
[O-]/[N+](=N\O)c1ccccc1,–,72.8 µM (active)
CC(C)(C)C1CCC(O)CC1 (stereo not given),inactive,–
CC(=O)CC(=O)N(C)C,inactive,–
C=CC(C)CCCC(C)(C)O (stereo not given),inactive,–
Cc1cccc(O)c1,inactive,–
CC(CCO)CC(C)(C)C (stereo not given),inactive,–
[Na+],inactive,–
CCCC1CCC(=O)CC1,inactive,–
CCC(C)COC(=O)CC(C)C (stereo not given),inactive,–
CCCCCCCCOC(=O)c1ccc(O)cc1,inactive,–
NC(N)=S,inactive,–
C1CCCNCC1,inactive,–
CN(C)C(=O)Nc1ccccc1,inactive,–
CC(=O)C1=C(C)[C@@H]2C[C@@]3(C1)[C@H](C)CC[C@H]3C2(C)C,–,0.000204 µM (active)

# Tested on: not listed separately
# Test: CCTE_Shafer_MEA_dev_firing_rate_mean: CCTE's Neural Network Formation Assay for Mean Firing Rate, Shafer Lab (AID 2284031; active = hit-call score of the fitted dose curve at least 0.9, where 1 is the maximum; inactive = score below 0.9;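 also: AUC of well mean spike rate recorded on DIV 5 7 9 and 12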)
# Procedure, shortened: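 Rat primary cortical neurons were seeded on multielectrode arrays and treated from plating through day 12, with redosing at each feed. Spontaneous spiking was recorded four times; mean firing rate AUC was fitted downward against DMSO.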
row,SMILES,outcome
1,CCCCC(CC)COC(=O)COc1ccc(Cl)cc1C (stereo not given),inactive
2,N#CCCNCCC#N,inactive
3,CC(C)Cc1ccc(C(C)C(=O)O)cc1 (stereo not given),inactive

# Tested on: not listed separately
# Test: CCTE_Shafer_MEA_dev_per_burst_spike_percent: CCTE's Neural Network Formation Assay for Percent of Spikes in a Burst, Shafer Lab (AID 2284032; active = hit-call score of the fitted dose curve at least 0.9, where 1 is the maximum; inactive = score below 0.9)
# Procedure, shortened: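 Rat primary cortical neurons on 16-electrode MEA wells, dosed from plating day 0 for 12 days with renewal on DIV 5 and 9; spikes-in-bursts percentage averaged over bursting electrodes, collapsed as AUC across days 5, 7, 9, 12; loss direction versus DMSO.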
row,SMILES,outcome
1,CCCCC(CC)COC(=O)COc1ccc(Cl)cc1C (stereo not given),inactive
2,N#CCCNCCC#N,inactive
3,CC(C)Cc1ccc(C(C)C(=O)O)cc1 (stereo not given),inactive

# Tested on: not listed separately
# Test: CCTE_Deisenroth_AIME_384WELL_CTox_Active: Cytotoxicity Assessment (CTOX) in CCTE's 384-well Estrogen Receptor Transactivation Assay with AIME metabolic competence (metabolism positive), Deisenroth Lab (AID 2284037);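 also: chemicals first conditioned 2 h by alginate-bound induced rat liver S9 before cells; activity means signal loss indicating cell death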
# Procedure, shortened: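 Cytotoxicity in VM7Luc4E2 breast cells, 24 hour, measured as protease-substrate fluorescence loss, after 2-hour metabolic conditioning with induced rat hepatic S9 in alginate microspheres. Concentrations 0.002 - 200 uM, 10 points, bidirectional fitting.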
SMILES,outcome,AC50
COc1ccc2[nH]cc(CCNC(C)=O)c2c1,inactive,–
CC(=O)Oc1c(C)c(C)c2c(c1C)CC[C@@](C)(CCC[C@H](C)CCC[C@H](C)CCCC(C)C)O2,inactive,–
CC(C)(C)C1CCC(O)CC1 (stereo not given),inactive,–
CC(=O)CC(=O)N(C)C,inactive,–
Cc1cccc(O)c1,inactive,–
CC(CCO)CC(C)(C)C (stereo not given),inactive,–
CCC(C)COC(=O)CC(C)C (stereo not given),inactive,–
NC(N)=S,inactive,–
C1CCCNCC1,inactive,–
CCCCCCCCCCCCOCCOS(=O)(=O)O,–,147 µM (active)
CC(=O)C1=C(C)[C@@H]2C[C@@]3(C1)[C@H](C)CC[C@H]3C2(C)C,inactive,–

# Target: Estrogen receptor (Homo sapiens) (UniProt P03372)
# Test: CCTE_Deisenroth_AIME_384WELL_LUC_Inactive: CCTE's 384-well Estrogen Receptor Transactivation Assay without AIME metabolic competence (ERTA luciferase; metabolism negative), Deisenroth Lab (AID 2284038);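 also: VM7Luc4E2 breast cells given medium preincubated 2 h with S9-free microspheres; hits raise estrogen receptor luciferase signal so potencies reflect agonists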
# Procedure, shortened: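 Metabolism-negative mode: chemicals (10-point, 0.002–200 uM) held 2 h with alginate-water microspheres, then conditioned medium applied to VM7Luc4E2 cells for 24 h. Luciferase induction referenced to 17beta-estradiol.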
SMILES,outcome,AC50
COc1ccc2[nH]cc(CCNC(C)=O)c2c1,inactive,–
CCCO,inactive,–
O=C1OC2(c3ccc(O)cc3Oc3cc(O)ccc32)c2ccccc21,inactive,–
CC(=O)Oc1c(C)c(C)c2c(c1C)CC[C@@](C)(CCC[C@H](C)CCC[C@H](C)CCCC(C)C)O2,inactive,–
CCCCOCCOCCOCCO,inactive,–
[O-]/[N+](=N\O)c1ccccc1,–,59 µM (active)
CC(C)(C)C1CCC(O)CC1 (stereo not given),inactive,–
CC(=O)CC(=O)N(C)C,inactive,–
C=CC(C)CCCC(C)(C)O (stereo not given),inactive,–
Cc1cccc(O)c1,inactive,–
CC(CCO)CC(C)(C)C (stereo not given),inactive,–
[Na+],inactive,–
CCCC1CCC(=O)CC1,inactive,–
CCC(C)COC(=O)CC(C)C (stereo not given),inactive,–
CCCCCCCCOC(=O)c1ccc(O)cc1,–,39.7 µM (active)
NC(N)=S,inactive,–
C1CCCNCC1,inactive,–
CN(C)C(=O)Nc1ccccc1,inactive,–
CC(=O)C1=C(C)[C@@H]2C[C@@]3(C1)[C@H](C)CC[C@H]3C2(C)C,–,0.000263 µM (active)
CCC(=O)OC(C)(C)C1CC=C(C)CC1 (stereo not given),inactive,–
